Measurements from PubChem BioAssay AID588342 (National Center for Advancing Translational Sciences (NCATS), 2011).
In all, about 360,000 compounds went through this assay and about 25,000 (6.9%) were called active. A call without a number means that no potency is given here. About 9% were inconclusive and are not listed. Calls follow the shape of the dose curve; as a rule, active = well fitted inhibition curve with a large enough effect; inconclusive = small, poorly fitted or top-dose-only effect; inactive = flat fitted curve, though single readings scatter. This excerpt belongs to a sample that is enriched for actives.

What follows are molecules tested against Luciferin 4-monooxygenase (Photinus pyralis) (UniProt P08659) (assay: qHTS profiling assay for firefly luciferase inhibitor/activator using purifed enzyme and Km concentrations of substrates (counterscreen for miR-21 project)). Conditions: purified FLuc, luminescence inhibition; series mostly up to 57.5 µM.
Outline: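 Purified P. pyralis luciferase (10nM final) with 10uM D-luciferin and 10uM ATP (Km levels) in 50mM Tris acetate pH 7.5, 10mM Mg acetate, 0.01% Tween-20, 0.05% BSA; qHTS 6-point titration, ~60 µM downward; luminescence read.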
Also: nearly all actives have a fitted effect of over 55% in size.
Potency is read from the fitted curve at half-maximal effect.

Sequence of Luciferin 4-monooxygenase (Photinus pyralis) (P08659 whole entry, looked up): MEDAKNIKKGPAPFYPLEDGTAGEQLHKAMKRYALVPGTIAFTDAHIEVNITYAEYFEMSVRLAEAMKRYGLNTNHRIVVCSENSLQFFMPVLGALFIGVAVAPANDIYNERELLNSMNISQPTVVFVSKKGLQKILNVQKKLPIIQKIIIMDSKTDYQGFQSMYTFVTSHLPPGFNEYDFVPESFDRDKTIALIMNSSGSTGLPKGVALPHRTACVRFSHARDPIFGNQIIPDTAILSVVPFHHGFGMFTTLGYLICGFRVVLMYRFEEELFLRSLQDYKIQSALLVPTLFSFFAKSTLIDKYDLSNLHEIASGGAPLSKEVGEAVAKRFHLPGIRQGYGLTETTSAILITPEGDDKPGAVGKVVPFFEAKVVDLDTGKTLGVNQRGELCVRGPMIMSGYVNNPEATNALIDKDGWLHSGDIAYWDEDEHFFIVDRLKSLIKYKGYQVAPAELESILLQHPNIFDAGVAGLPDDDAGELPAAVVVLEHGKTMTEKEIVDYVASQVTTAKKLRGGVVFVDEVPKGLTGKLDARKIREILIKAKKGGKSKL

Structure (SMILES)	Potency
Cc1cccc(-n2cc(CN3CCN(C(=O)c4ncn[nH]4)CC3)c(-c3cccc(F)c3)n2)c1	13.5 µM (active)
O=C(CCCCCNC(=O)c1ccccc1)N/N=C/c1ccccc1	inactive
CCN(CC(=O)NCc1ccc(Cl)cc1)C(=O)c1c(C)noc1C	inactive
CCOC(=O)C1(Cc2ccccc2C)CCCN(S(C)(=O)=O)C1 (centres undefined)	inactive
O=C(Nc1nc2c(s1)CCCC2)c1ccccc1F	0.338 µM (active)
CCC(=O)N1CCc2cc(S(=O)(=O)NC(C(=O)Nc3ccc(C(C)=O)cc3)C(C)C)ccc21 (centres undefined)	inactive
O=C(COc1ccc(Cl)cc1)N(Cc1ccco1)Cc1ccco1	inactive
COc1ccc(/C=C2/C(=O)N(c3ccccc3)N=C2C)c(OC)c1	15.1 µM (active)
COc1ccc(CNc2nc(-c3ccc(Cl)cc3)cc(C(F)(F)F)n2)cc1	inactive
CCc1ccccc1NC(=O)CN(C)C(=O)c1cc(C2CC2)nn1-c1ccccc1	inactive
Cc1occc1-c1nnc(SCC(=O)NC2CCCCC2)o1	inactive
COC(=O)c1oc2ccc(Br)cc2c1NC(C)=O	inactive
CCOCCCNC(=O)c1cn(CC)c2ccc(S(=O)(=O)N3CCc4ccccc4C3)cc2c1=O	inactive
C/C(=N\NS(=O)(=O)c1cccc([N+](=O)[O-])c1)c1cc2ccccc2o1	inactive
Cc1cccc(-c2noc(CCC(=O)NC3CCCC3)n2)c1	inactive
Cc1ccc(NC(=O)CN(C)C(=O)COC(=O)c2nccnc2N)cc1	inactive
Nc1nnnn1CC(=O)N/N=C/c1ccc(-c2cccc(Cl)c2)o1	inactive
Cc1nn(Cc2ccc(Cl)cc2)c(Cl)c1/C=N/NC(=O)CNc1ccccc1F	inactive
O=c1ccc2cc(S(=O)(=O)N3CCN(c4ccccc4)CC3)ccc2o1	inactive
CCOC(=O)Cc1csc(SCC(=O)Nc2ccc(C)cc2F)n1	inactive
CCOC(=O)c1c(NC(=O)c2cc(-c3ccc(Cl)cc3)on2)sc2c1CCCC2	inactive
COc1ccc(COCC(O)CN2CCC(C(N)=O)CC2)cc1 (centres undefined)	inactive
O=C(CSc1ncc(CO)n1Cc1ccc(F)cc1)NCc1ccco1	inactive
O=C(N/N=C/C=C/c1ccco1)c1cccs1	26.9 µM (active)
O=C(Cn1c(=O)n(-c2ccc(F)cc2)c(=O)c2sc3ccccc3c21)NC1CCCC1	inactive
COc1ccc(/C=C/c2nnc(NC(=O)C(C)C)s2)cc1	2.69 µM (active)

Structure (SMILES)	Potency
O=C(Nc1cccc(-c2nc3ccccc3[nH]2)c1)c1ccc(C(=O)Nc2cccc(-c3nc4ccccc4[nH]3)c2)cc1	12 µM (active)
Cc1ccc2cc(/C=N/NC(=O)[C@@H]3CCCN3)c(Cl)nc2c1	inactive
COc1ccc(-n2c(=O)c3c(c4cc(OC)ccc4n3C)n(Cc3cccc(C)c3)c2=O)cc1	inactive
O=C(Nc1cccc(O)c1)c1ccc(C(=O)c2ccccc2)o1	6.75 µM (active)
CCNc1nc(-c2cc3ccccc3o2)cs1	0.601 µM (active)
CCc1ccc(Nc2nn3c(=O)c4cc5c(cc4nc3s2)OCO5)cc1	inactive
O=C1N/C(=C/c2cccs2)C(=O)N1Cc1ccc(F)cc1	inactive
Cc1[nH]c2c(C(=O)N3CCCC(CCC(=O)NCc4ccccc4F)C3)cccc2c1C (centres undefined)	inactive
O=[N+]([O-])c1ccccc1NCc1ccccc1Cl	inactive
COc1ccc(Cn2c(C(=O)O)c(CNCCc3cccs3)c3ccc(OC)cc32)cc1	inactive
Cc1onc(-c2ccccc2)c1C(=O)NNC(=S)NC(=O)c1ccc(F)cc1	inactive
CCC(=O)NC(Nc1cc(C)ccn1)(C(F)(F)F)C(F)(F)F	inactive
O=S1(=O)C=C(SCCN2CCCC2)c2ccccc21	inactive
CCOC(=O)c1c(C)nc2c(c1C)c(=O)oc1ccccc12	16.9 µM (active)
CCOc1ccccc1C(=O)NCC(c1ccc(N(C)C)cc1)N1CCCC1 (centres undefined)	inactive
Cc1ccc(CNC(=O)CCc2c(C)nn(-c3ccc(N4CCCC4)nn3)c2C)cc1	inactive
S=c1[nH]nc(-c2cccs2)n1/N=C/c1cn(-c2ccccc2)nc1-c1ccc(Cl)cc1	inactive
Cc1ccc(C)c(N2CCN(C(=O)C3CCC(CNS(=O)(=O)c4cccs4)CC3)CC2)c1 (centres undefined)	inactive
O=C(Cc1ccsc1)N1CCN(S(=O)(=O)c2cc(C(F)(F)F)cc(C(F)(F)F)c2)CC1	inactive
COc1ccc(OC)c(CNC(=O)c2c3c(nc4ccccc24)C(=O)N(C2CCCCC2)C3)c1	inactive
Cc1ccc2nc(-c3ccncc3)cc(C(=O)Nc3ccc(OC(F)F)cc3)c2c1	inactive
CCn1c(SCC(=O)Nc2nccs2)nnc1-c1ccncc1	inactive
COc1ccc(CCNC(=O)c2c3c(nc4ccccc24)C(=O)N(C2CCCCC2)C3)cc1OC	inactive
COc1ccc(-c2c(C)c3ccc(O)c(CN4CCCC4)c3oc2=O)cc1OC	inactive
C=CCNC(=O)c1ccc2c3n(nc2c1)-c1ccc(C)cc1CO3	2.39 µM (active)
COc1ccc(C(C)NC(=O)C23CC4CC(CC(C4)C2)C3)cc1 (centres undefined)	inactive

Structure (SMILES)	Potency
Cc1ccc(OCC(=O)NCCCNC(=O)c2cccnc2)cc1C	inactive
CCCN(CC(=O)NC(=O)NC1CCCCC1)CC(=O)Nc1cc(Cl)ccc1Cl	inactive
CC(=O)N/C(=C/c1ccc(Cl)cc1)C(=O)NCCc1c[nH]c2ccccc12	inactive
CCOc1ccc(C(=O)Nc2ccc3nc4c(c(Nc5ccccc5OC)c3c2)CCCC4)cc1	inactive
O=C(CSCc1ccc(Cl)cc1)N1CCN(Cc2ccc3c(c2)OCO3)CC1	inactive
Cc1ccc(NC(=O)NCC(c2cccnc2)N2CCOCC2)cc1 (centres undefined)	inactive
Cc1cccc(NS(=O)(=O)c2cc(Cl)ccc2Cl)n1	inactive
Clc1ccc(N/N=C/c2cccs2)nn1	inactive
Cc1nc2ccccc2n1CC(=O)N/N=C/c1cccs1	inactive
O=C(CC(=O)N/N=C\c1cccc(Cl)c1Cl)NCc1ccccc1	inactive
CC(=O)C1=C(C)NC(=O)NC1c1cc(Br)ccc1OCC#N (centres undefined)	inactive
C/C(N)=C(/C#N)C(=O)COC(=O)CNS(=O)(=O)c1ccc(C)cc1	inactive
O=C(Nc1ccnc(-c2ccncc2)n1)c1cccs1	inactive
Cc1cccc(NC(=O)COc2ccccc2C)n1	13.5 µM (active)
O=C(COc1ccccc1)OCc1cc(=O)n2nc(-c3cccs3)sc2n1	inactive
Cc1ccc(NC(=S)N2CCN(c3ncccn3)CC2)cc1C	inactive
O=C(Nc1ccccc1)N1CCC(C(=O)N2CCN(Cc3ccccc3)CC2)CC1	inactive
COc1ccc(NC(=O)COC(=O)c2n[nH]c3ccccc23)c(OC)c1	inactive
CCc1ccc2c(c1)cc(CN(C(=S)Nc1ccccc1Cl)C1CC1)c1nnnn12	inactive
O=C(NC1CCCCCC1)C1CCN(C(=O)c2ccc(Cl)cc2)CC1	inactive
O=c1oc2ccccc2cc1-c1csc(Nc2ccc(O)cc2)n1	5.36 µM (active)
O=C(/C=C\c1cn(-c2ccccc2)nc1-c1cccs1)N1CCOCC1	7.57 µM (active)
O=C(COC(=O)C1CCCCC1)Nc1ccc([N+](=O)[O-])cc1	16.9 µM (active)
O=C(Oc1ccc(-c2nc(-c3ccccn3)no2)cc1)c1ccccc1	0.301 µM (active)
CCc1ccc(CNC(=O)C2CCN(c3nn4cc(-c5ccc(F)cc5)nc4s3)CC2)cc1	inactive
COc1ccc(/C=C/C(=O)c2ccc(NS(=O)(=O)c3ccc(C)cc3)cc2)cc1O	6.01 µM (active)

Structure (SMILES)	Potency
COc1ccc(N2C(=O)CSC23C(=O)N(Cc2cccc(F)c2)c2ccccc23)cc1Cl (centres undefined)	inactive
COc1ccc2c(c1)CCC/C2=N\OC(=O)c1ccccc1F	12 µM (active)
CCc1ccc(NC(=O)c2cnc3c(-c4ccccc4)c(C)nn3c2C)cc1	inactive
COc1ccccc1NC(=O)C1=C(C)Nc2ncnn2C1c1sccc1C (centres undefined)	inactive
COc1cccc(N2CC(NC(=O)c3ccc4ccccc4c3)CC2=O)c1 (centres undefined)	inactive
O=C(Nc1ccc(CSc2ccccc2)cc1)c1ccc(CN2CCOCC2)cc1	inactive
CCC(=O)Nc1ccc2c(c1)nc(CCN1CCN(c3ccccn3)CC1)n2C	inactive
CSc1ncccc1C(=O)Nc1nc2ccc(F)cc2s1	19 µM (active)
CN=C1C=C/C(=N/N=c2\ccn(O)cc2C)C=C1C	15.1 µM (active)
O=C(CC(c1cccs1)N1Cc2ccccc2C1=O)Nc1ccc(F)cc1F (centres undefined)	inactive
Cc1cccc(C(=O)NNC(=O)CSc2nnc(C(C)C)n2C)c1	inactive
c1c2c(cc3sc(N4CCCCC4)nc13)OCCO2	0.213 µM (active)
CCOc1ccccc1NC(=O)Cn1c(=O)n(Cc2ccco2)c(=O)c2sc3ccccc3c21	inactive
CCCCN1Cc2c(nc3cc(-c4ccccc4)[nH]n3c2=O)C1=O	19 µM (active)
O=C(NCc1cccnc1)c1cn(-c2ccccc2)nc1-c1cccs1	6.01 µM (active)
Cc1cc(NC(=O)C2CCC(CNS(=O)(=O)c3ccc(Br)s3)CC2)ccc1Br (centres undefined)	inactive
CCOc1ccccc1N(C)C(=O)c1cc2c(s1)-c1ccccc1OC2	inactive
CN(Cc1ccccc1)c1ncnc2onc(-c3ccc(F)cc3)c12	inactive
COc1ccc(OC)c(CNC(=O)Cn2nc(C)c3c(C)n(-c4ccc(C)cc4)nc3c2=O)c1	inactive
O=C1CCC(C(=O)N2CCN(c3ccccc3Cl)CC2)CN1CC1CCCCC1 (centres undefined)	inactive
COc1ccccc1CNC(=O)CCCCn1c(=O)c2ccccc2n(CC(=O)Nc2cc(Cl)ccc2C)c1=O	inactive
CCOc1ccc(CNC(=O)c2cc(=O)[nH]c3ccc(S(=O)(=O)N4CCCCC4)cc23)cc1	inactive
NC(=O)C1CCN(C(=O)/C(=C/c2ccco2)NC(=O)c2ccccc2)CC1	inactive
Cc1ccc2c(c1)N(C(=O)CCC(=O)N1CCc3ccccc3C1)CCO2	inactive
N#Cc1ccc(-c2nc3cc(C#N)c(C#N)cc3nc2-c2ccccc2)cc1C#N	inactive
Cc1ccc(Cl)cc1NC(=O)NC1COc2ccccc2C1 (centres undefined)	inactive
